# Assay results from PubChem BioAssay (NCI).
# The panel holds about 83,000 compounds, 20% with a hit somewhere; the sample as a whole holds those more often.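 The test compound was applied at a single concentration to cells in 96-well plates for 48 hours, and percent growth was recorded.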 Values without a mark were called inactive. The source made the active and inactive calls. How the source made its calls: active means growth percent below 10; inactive means the rest.
# How the values were obtained:
# Test in all cases: NCI-60 one-dose screen, 48 h (100 = growth as untreated, 0 = no growth, -100 = all killed)
# [1] = tested on: SR leukemia; conditions: 10 µM unless noted
# [2] = tested on: RPMI-8226 leukemia; conditions: 10 µM unless noted
# [3] = tested on: OVCAR-8 ovarian; conditions: 10 µM unless noted
# [4] = tested on: OVCAR-5 ovarian; conditions: 10 µM unless noted
# [5] = tested on: OVCAR-4 ovarian; conditions: 10 µM unless noted
# [6] = tested on: SK-OV-3 ovarian; conditions: 10 µM unless noted
# [7] = tested on: IGROV1 ovarian; conditions: 10 µM unless noted
# [8] = tested on: HS 578T breast; conditions: 10 µM
# [9] = tested on: NCI/ADR-RES ovarian; conditions: 10 µM unless noted
# [10] = tested on: T-47D breast; conditions: 10 µM unless noted
# [11] = tested on: BT-549 breast; conditions: 10 µM unless noted
# [12] = tested on: MDA-MB-435 melanoma; conditions: 10 µM unless noted
# [13] = tested on: SW-620 colon; conditions: 10 µM unless noted
# [14] = tested on: MCF7 breast; conditions: 10 µM unless noted
# [15] = tested on: HCT-116 colon; conditions: 10 µM unless noted
# [16] = tested on: HCC-2998 colon; conditions: 10 µM unless noted
# [17] = tested on: KM12 colon; conditions: 10 µM unless noted
# [18] = tested on: OVCAR-3 ovarian; conditions: 10 µM unless noted
SMILES,growth [1],growth [2],growth [3],growth [4],growth [5],growth [6],growth [7],growth [8],growth [9],growth [10],growth [11],growth [12],growth [13],growth [14],growth [15],growth [16],growth [17],growth [18]
O=c1c2sc3ccccc3c2nnn1-c1ccc(F)c(Cl)c1,-42% (active),57.3%,37.7%,51%,-5.65% (active),-8.62% (active),21.2%,33%,64.5%,45.9%,81.6%,72.3%,62.3%,63.9%,19.9%,68.7%,,
O=C(Nc1ccccc1Cl)Oc1ccc2ccccc2c1,71.1%,97.8%,84.1%,89%,101%,93.5%,77.9%,115%,101%,88.5%,133%,105%,103%,84.4%,95.3%,95.1%,95.9%,
CC(C)c1ccc(Cn2ccc3c4c(N)nc(NC5CC5)nc4ccc32)cc1,-45.8% (active),-54.7% (active),-77.8% (active),-85.9% (active),-37.4% (active),-87.2% (active),-87.4% (active),-57.1% (active),-74.4% (active),-54.8% (active),-71.2% (active),-97% (active),-82.6% (active),-82% (active),-82.8% (active),-78.6% (active),-79.2% (active),
O=C(Nc1ccc2ncnc(Nc3ccc(F)c(Cl)c3)c2c1)c1cccs1,11.3%,53%,66.2%,76.1%,47.1%,54%,38.7%,72.2%,60.7%,28.8%,68.3%,70.2%,93.2%,56.1%,54.7%,99.2%,,
CCN1CCN(Cc2ccc(NC(=O)c3nc4ccc5[nH]ncc5c4c4c3CCCC4)cc2C(F)(F)F)CC1,-29.2% (active),-24.6% (active),-59.3% (active),48.9%,22.6%,91.7%,,84.8%,18.8%,-69.3% (active),79.6%,-87.9% (active),-58.3% (active),-71.4% (active),-77.9% (active),-58.1% (active),4.08% (active),-70.5% (active)
COc1cc2nccc(Oc3ccc(NC(=O)C4(C(=O)Nc5ccc(F)cc5)CC4)cc3)c2cc1O,41.3%,52.8%,73.7%,80.8%,37.1%,86.5%,52.1%,42.7%,71.7%,55.3%,79.9%,52.6%,34.4%,51.2%,52%,79.3%,22.5%,
Oc1[nH]c2ccc(Cl)cc2c1/C=c1/ccc2c(c1)N=C(c1ccc(F)cc1)N=2,8.49% (active),69.2%,84.7%,103%,79.4%,87.4%,,68.1%,44.3%,62.6%,27.8%,-44% (active),19.3%,10.6%,9.48% (active),74%,48.6%,72%
COc1ccc(/C=C(/C(=O)N2CCN(c3ccccc3)CC2)c2cc(OC)c(OC)c(OC)c2)cc1N,12.5%,7.73% (active),19.7%,53.2%,52.3%,36.9%,36.3%,36.6%,7.6% (active),65.3%,9.88% (active),-48.7% (active),25.9%,19.9%,9.1% (active),25.3%,14.4%,
Cc1cc(C)cc(CCCCCCCCCCCCCCCCCC(=O)O)c1,107%,99.4%,103%,103%,105%,105%,108%,,,82.4%,103%,115%,108%,96.1%,99.9%,102%,106%,102%
CSC1=NC(=Nc2c(C)cccc2C)C2(CCC(C(C)(C)C)CC2)N1c1ccc(Cl)cc1 (stereo not drawn),26%,51.5%,31.6%,72.1%,60%,57.6%,55.4%,65.9%,,89.9%,81.4%,36.5%,28.6%,43%,22.4%,44.3%,39.9%,
CC(=O)c1cccc(Nc2ncnc3ccc(NC(=O)c4ccco4)cc23)c1,90.2%,75%,92.1%,90.4%,89%,104%,86.1%,102%,92.7%,77.1%,96.5%,83%,115%,80.9%,91%,111%,,
COc1ccc(-c2cn(-c3cccc(C(=O)/C=C/c4ccc(O)c(OC)c4)c3)c(=O)[nH]2)cc1,7.01% (active),-40.4% (active),11.7%,33%,33.6%,53.6%,-32.8% (active),,,32.1%,4.04% (active),20.5%,,15.2%,-35.4% (active),17.5%,-58.7% (active),-1.7% (active)
COCCOCCOCc1n(Cc2ccc3ccccc3n2)c2ccccc2[n+]1Cc1ccc2ccccc2c1,-37.1% (active),-30.3% (active),9.25% (active),14.7%,9.99% (active),-6.91% (active),,20.3%,98.9%,4.77% (active),-9.56% (active),-21.9% (active),12.4%,4.87% (active),7.79% (active),12.8%,-41.5% (active),1.01% (active)
CC(=O)c1ccc(-n2c(-c3cc(-c4ccsc4)n[nH]3)n[nH]c2=S)cc1,94%,101%,98.9%,97.8%,105%,104%,107%,,,103%,95.3%,106%,94%,90.4%,98.1%,99%,100%,113%
CCOC(=O)c1sc2nc(-c3cc4ccccc4o3)cc(-c3ccc(Cl)cc3)c2c1N,71.6%,42.4%,112%,112%,101%,104%,81.2%,91.9%,112%,103%,148%,222%,96.8%,110%,105%,109%,99.7%,
COc1cc(C2CC(c3ccc(Cl)cc3)=NN2C=O)ccc1OS(=O)(=O)c1ccc(C)cc1 (stereo not drawn),99.8%,82.4%,90.3%,87.2%,112%,96.3%,94.4%,86.8%,,77%,83.2%,90.2%,87.2%,78.9%,81.1%,104%,93.4%,
